Measurements: PubChem BioAssay (NCATS)
“And” between values parts separate entries of the source, which are not always exact repeats. Equal entries are not always repeated. Results filed as inconclusive are left out. Some structures have more than one record in an assay (separate samples or runs), and their calls can disagree. The source made the active and inactive calls. Unless noted, calls follow the shape of the dose curve; as a rule, active = well fitted curve in the direction sought with a large enough effect; inconclusive = small, poorly fitted or top-dose-only effect, or another doubt; inactive = no such curve, though single readings can be large; an effect the other way counts as inactive or inconclusive.

How the values were obtained:
Tov112D = experiment: Primary qHTS to identify gynecologic anti-cancer compounds using libraries of approved drugs and bioactive compounds (AID 1345084); details: Gynecologic cancer cell panel viability, ATPlite luminescence, 48 h; series mostly up to 57.5 µM; also: % is scaled to controls: 0 for no effect and ±100 for the full control effect; nearly all actives have a fitted effect of over 55% in size
How it was run: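 Cells, 1,000 per well, plated 16 h, then exposed 48 h at 37 C to compounds. Viability by ATPlite luminescence after 15 min at room temperature.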

[1] = Drug repurposing screens with cells derived from glioblastoma tumor samples (AID 1345199); details: GBM patient neurospheres viability, ATP luminescence, 48 h; also: nearly all actives have a fitted effect of over 40% in size; also: potency is read from the fitted curve at half-maximal effect; as to activity, negative = cell killing: % is scaled to controls: 0 for no effect and ±100 for the full control effect
How it was run: (§1)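 Primary testing used CD133+ neurospheres from four GBM patients, seven concentrations, 48 h exposure and ATP-based viability; confirmation added three slower-growing patient lines.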

astro = experiment: as above; details: viability, ATP luminescence, 48 h; series mostly up to 45.9 µM
How it was run: as §1

[2] = target: Nuclear receptor subfamily 1 group I member 2 (Rattus norvegicus) (UniProt Q9R1A7); experiment: qHTS assay for small molecule activators of the rat pregnane X receptor (rPXR) signaling pathway (AID 651751; call rule not given here; also: 0% is about no effect); details: rPXR reporter cells, luciferase (One-Glo), 24 h
Nuclear receptor subfamily 1 group I member 2 (Rattus norvegicus), sequence (Q9R1A7 whole entry, looked up): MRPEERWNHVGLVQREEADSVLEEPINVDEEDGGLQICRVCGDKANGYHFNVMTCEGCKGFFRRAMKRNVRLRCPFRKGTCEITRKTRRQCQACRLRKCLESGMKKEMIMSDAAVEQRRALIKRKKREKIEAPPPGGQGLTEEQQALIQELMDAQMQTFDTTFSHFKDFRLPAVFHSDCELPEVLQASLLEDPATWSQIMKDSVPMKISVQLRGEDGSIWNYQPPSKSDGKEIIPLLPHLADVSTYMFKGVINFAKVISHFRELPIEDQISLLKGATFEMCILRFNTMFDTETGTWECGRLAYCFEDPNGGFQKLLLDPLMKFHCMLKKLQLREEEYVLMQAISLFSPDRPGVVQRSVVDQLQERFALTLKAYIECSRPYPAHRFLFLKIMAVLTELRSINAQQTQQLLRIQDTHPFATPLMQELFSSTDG

[3] = qHTS assay for small molecule activators of the human pregnane X receptor (PXR) signaling pathway (AID 720659; call rule not given here; also: 0% is about no effect)
[4] = qHTS assay to identify inhibitors of the type 1 interferon - major histocompatibility complex class I in skeletal muscle: Counter screen cell viability and HiBit confirmation (AID 1347412); details: iHSKM muscle cells + IFN-b, HiBiT or CellTiter-Glo, 24 h; Potency: HiBiT; Viability, at 45.9 µM (top of the series); also: nearly all actives have a fitted effect of over 60% in size; also: potency is read from the fitted curve at half-maximal effect
How it was run: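 Duplicate plates, pinned identically: one read for HiBiT-tagged endogenous HLA-B luminescence, the other for ATP-content viability via CellTiter Glo. Cells were genome-engineered human myoblasts given 4 ng/ml IFN-b; compounds 12-pt, 1:3 from 46 uM final; 24 hr exposure.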

[5] = at 45.9 µM (top of the series), tumour line B
[6] = at 45.9 µM (top of the series), tumour line D
[7] = at 46 µM (top of the series), tumour line A
[8] = at 46.1 µM (top of the series), tumour line C
[9] = at 20 µM (top of the series), tumour line C
[10] = at 21.2 µM (top of the series), tumour line B
[11] = at 21.2 µM (top of the series), tumour line D
[12] = at 21.3 µM (top of the series), tumour line A

CC(C(=O)O)c1cccc(C(=O)c2ccccc2)c1 (stereo not given)
inactive: Potency (Tov112D) | activity, negative = cell killing [1, 5] -12.8% | activity, negative = cell killing [1, 6] -8.28% | activity, negative = cell killing [1, 7] -32% | activity, negative = cell killing [1, 8] 2.51%

CC12CC3CC(C)(C1)CC(N)(C3)C2
inactive: Potency (Tov112D) | activity, negative = cell killing [1, 5] 2.01% | activity, negative = cell killing [1, 6] -1.27% | activity, negative = cell killing [1, 7] 0.163% | activity, negative = cell killing [1, 8] 0.449%

NCCCCCC(=O)O
inactive: Potency (Tov112D) | activity, negative = cell killing [1, 9] 16.3% | activity, negative = cell killing [1, 10] -4.6% | activity, negative = cell killing [1, 11] -5.09% | activity, negative = cell killing [1, 12] -27.1% | Potency (astro)

COc1cc2nc(N3CCN(C(=O)C4COc5ccccc5O4)CC3)nc(N)c2cc1OC (stereo not given)
inactive: Potency (Tov112D) | activity, negative = cell killing [1, 5] -16.3% | activity, negative = cell killing [1, 6] -29.3% | activity, negative = cell killing [1, 8] -17.1%
active: Potency ([1]; tumour line A) 11.2 µM

CN1CCC(=C2c3ccccc3C=Cc3ccccc32)CC1
inactive: Potency (Tov112D) | activity, negative = cell killing [1, 8] -12.4%
active: Potency ([1]; tumour line A) 3.55 µM | Potency ([1]; tumour line B) 25.1 µM | Potency ([1]; tumour line D) 20 µM | Potency (astro) 17.8 µM

CN(C)C(=N)N=C(N)N
inactive: Potency (Tov112D) | activity, negative = cell killing [1, 9] -29.3% | activity, negative = cell killing [1, 10] -4.74% | activity, negative = cell killing [1, 11] -25.1% | activity, negative = cell killing [1, 12] -0.697% | Potency (astro)

CC(C)(Oc1ccc(C2CC2(Cl)Cl)cc1)C(=O)O (stereo not given)
inactive: Potency (Tov112D) | activity, negative = cell killing [1, 5] -9.51% | activity, negative = cell killing [1, 6] -16.1% | activity, negative = cell killing [1, 7] -29.3% | activity, negative = cell killing [1, 8] 6.66% | max response [2] 27.5% | outcome [3]

CCc1cccc2c3c([nH]c12)C(CC)(CC(=O)O)OCC3 (stereo not given)
inactive: Potency (Tov112D) | activity, negative = cell killing [1, 5] -7.67% | activity, negative = cell killing [1, 6] -2.3% | activity, negative = cell killing [1, 7] -23.8% | activity, negative = cell killing [1, 8] -25.9% | Potency (astro)

Cc1cn([C@H]2C=C[C@@H](CO)O2)c(=O)[nH]c1=O
inactive: Potency (Tov112D) | activity, negative = cell killing [1, 5] -6.16% | activity, negative = cell killing [1, 6] -7.24% | activity, negative = cell killing [1, 7] -20.7% | activity, negative = cell killing [1, 8] -21.2% | Potency (astro) | max response [2] 0.921% and -1.01% and -5.21% | outcome [3]

CCCCc1oc2ccccc2c1C(=O)c1cc(I)c(OCCN(CC)CC)c(I)c1
inactive: Potency (Tov112D) | activity, negative = cell killing [1, 8] 2%
active: Potency ([1]; tumour line A) 7.08 µM | Potency ([1]; tumour line B) 25.1 µM | Potency ([1]; tumour line D) 11.2 µM | Potency (astro) 28.2 µM and 20 µM

Cc1ccc(C(=O)Nc2ccc(S(=O)(=O)O)c3cc(S(=O)(=O)O)cc(S(=O)(=O)O)c23)cc1NC(=O)c1cccc(NC(=O)Nc2cccc(C(=O)Nc3cc(C(=O)Nc4ccc(S(=O)(=O)O)c5cc(S(=O)(=O)O)cc(S(=O)(=O)O)c45)ccc3C)c2)c1
inactive: Potency (Tov112D) | activity, negative = cell killing [1, 5] -18.8% | activity, negative = cell killing [1, 6] -0.172% | activity, negative = cell killing [1, 7] -24.3% | activity, negative = cell killing [1, 8] -24.1%

CC[N+](CC)(CC)CCOc1cccc(OCC[N+](CC)(CC)CC)c1OCC[N+](CC)(CC)CC
inactive: Potency (Tov112D) | activity, negative = cell killing [1, 5] -15.6% | activity, negative = cell killing [1, 6] -21.5% | activity, negative = cell killing [1, 7] -28% | activity, negative = cell killing [1, 8] -0.854%

CCOC(=O)Nc1ccc(NCc2ccc(F)cc2)nc1N
active: Potency ([1]; tumour line A) 10 µM
inactive: Potency (Tov112D) | activity, negative = cell killing [1, 5] -10.5% and -16.1% | activity, negative = cell killing [1, 6] -21.3% and 3.4% | activity, negative = cell killing [1, 8] 4.51% | Potency (astro)

CC(C)Cc1ccc(C(C)C(=O)O)cc1 (stereo not given)
inactive: Potency (Tov112D) | activity, negative = cell killing [1, 5] -11.8% | activity, negative = cell killing [1, 6] -6.13% | activity, negative = cell killing [1, 7] -21.1% | activity, negative = cell killing [1, 8] -7.76% | outcome [3]

COc1ccccc1OCCNCC(O)COc1cccc2[nH]c3ccccc3c12 (stereo not given)
inactive: Potency (Tov112D) | activity, negative = cell killing [1, 8] 3.12% | Potency (astro)
active: Potency ([1]; tumour line A) 11.2 µM

C[C@](N)(Cc1ccc(O)c(O)c1)C(=O)O
inactive: Potency (Tov112D) | activity, negative = cell killing [1, 5] -10.5% | activity, negative = cell killing [1, 6] -4.46% | activity, negative = cell killing [1, 8] 1.22% | max response [2] -1.2% | outcome [3]

O=C1c2c(O)ccc(O)c2C(=O)c2c(NCCNCCO)ccc(NCCNCCO)c21
active: Potency ([1]; tumour line A) 3.98 µM | Potency ([1]; tumour line B) 8.91 µM | Potency ([1]; tumour line D) 5.62 µM | Potency (astro) 5.01 µM | Potency [4] 1.76 µM
inactive: activity, negative = cell killing [1, 9] -23.1%

Cc1ccc(-c2cc(C(F)(F)F)nn2-c2ccc(S(N)(=O)=O)cc2)cc1
active: Potency ([1]; tumour line A) 8.91 µM
inactive: Potency (Tov112D) | activity, negative = cell killing [1, 5] 2.4% | activity, negative = cell killing [1, 8] 15.9% | Potency (astro)

O=C(C1CCCCC1)N1CC(=O)N2CCc3ccccc3C2C1 (stereo not given)
inactive: Potency (Tov112D) | activity, negative = cell killing [1, 5] -15.1% | activity, negative = cell killing [1, 6] -7.27% | activity, negative = cell killing [1, 8] -6.57% | Potency (astro)

COc1cc2nc(N(C)CCCNC(=O)C3CCCO3)nc(N)c2cc1OC (stereo not given)
inactive: Potency (Tov112D) | activity, negative = cell killing [1, 9] -6.33% | activity, negative = cell killing [1, 10] -6.29% | activity, negative = cell killing [1, 11] 7.29% | Potency (astro)

CN(C)CCC=C1c2ccccc2C=Cc2ccccc21
inactive: activity, negative = cell killing [1, 8] 15.9%
active: Potency ([1]; tumour line A) 14.1 µM

OCCN1CCN(CCCN2c3ccccc3Sc3ccc(C(F)(F)F)cc32)CC1
inactive: Potency (Tov112D) | activity, negative = cell killing [1, 8] -28.6% | Potency [4]
active: Potency ([1]; tumour line A) 1.26 µM | Potency ([1]; tumour line D) 10 µM
